# Data published in the supplement of paper PMC13094657.
# ± gives the standard deviation of the averaged measurements.
# System: MDA-MB-231
# Test: kynurenine production, fold change vs DMSO IFNg/TNF control; higher = more kynurenine produced (less inhibition)
# Conditions: pre-treatment time: 18 h then 24 h IFNg/TNF
# Outline: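 In 96-well plates, MDA-MB-231 cells (7 × 10^4/well) were given 24 h to settle, pre-treated for 18 h with each natural product in 0.1% DMSO, and stimulated for 24 h with IFNγ (1 U/ml) and TNF (6.25 ng/ml) at 37°C. Supernatants were processed with trichloroacetic acid and p-dimethylaminobenzaldehyde and read at 492 nm against 0–100 μM standards. In the first screening round, kynurenine production, as fold change over same-plate cytokine-stimulated vehicle wells, was averaged over duplicate plates.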
row,Compound,kynurenine production
1,COc1cc2c(cc1O)C(Cc1ccc(O)cc1)NCC2 (configuration not stated) [Coclaurine] (compound dose: 10 uM),1.04 ± 0.062
2,COc1ccc(C[C@H]2COC(=O)[C@]2(O)Cc2ccc(O[C@@H]3O[C@H](CO)[C@@H](O)[C@H](O)[C@H]3O)c(OC)c2)cc1OC [Tracheloside] (compound dose: 10 uM),0.824 ± 0.11
3,"CC(C)C12CCC(C)(CC1)O2 [1,4-Cineole] (compound dose: 10 uM)",0.863 ± 0.11
4,C[C@@H]1O[C@@H](O[C@H]2[C@H](OC(=O)[C@]34CCC(C)(C)C[C@H]3C3=CC[C@@H]5[C@@]6(C)C[C@H](O)[C@H](O[C@@H]7O[C@H](CO)[C@@H](O)[C@H](O)[C@H]7O)C(CO)(CO)[C@@H]6CC[C@@]5(C)[C@]3(C)C[C@H]4O)OC[C@H](O)[C@@H]2O)[C@H](O)[C@H](O)[C@H]1O[C@@H]1OC[C@@H](O)[C@H](O[C@@H]2OC[C@](O)(CO)[C@H]2O)[C@H]1O [Platycodin D] (compound dose: 10 uM),0.354 ± 0.065
5,CC(/C=C/C=C(\C)C(=O)O[C@@H]1O[C@H](CO)[C@@H](O)[C@H](O)[C@H]1O)=C\C=C\C=C(C)\C=C\C=C(/C)C(=O)O[C@@H]1O[C@H](CO[C@@H]2O[C@H](CO)[C@@H](O)[C@H](O)[C@H]2O)[C@@H](O)[C@H](O)[C@H]1O [Crocin II] (compound dose: 10 uM),0.907 ± 0.13
6,C=C1[C@H](OC(=O)C(C)C)[C@@H](O)[C@@H](OC(=O)c2cccnc2)C(C)(C)/C=C/[C@H](C)[C@H](OC(C)=O)[C@@]2(O)C[C@@](C)(OC(C)=O)[C@H](OC(=O)c3ccccc3)[C@@H]2[C@H]1OC(C)=O [Jatrophane 3] (compound dose: 10 uM),0.82 ± 0.18
7,C[C@H]1[C@H](C)CC[C@]2(C(=O)O)CC[C@]3(C)C(=CC[C@@H]4[C@@]5(C)CC[C@H](O)C(C)(C)[C@@H]5CC[C@]43C)[C@H]12 [3-Epiursolic Acid] (compound dose: 10 uM),0.649 ± 0.08
